# From ChEMBL document CHEMBL1961873, “Compounds: GSK PKIS; Assays: Nanosyn kinase panel” (2012)
# Molecular target: Angiopoietin-1 receptor (Homo sapiens) (UniProt Q02763)
# Details: at 0.1 µM
# Sequence of Angiopoietin-1 receptor (Homo sapiens) (Q02763 whole entry): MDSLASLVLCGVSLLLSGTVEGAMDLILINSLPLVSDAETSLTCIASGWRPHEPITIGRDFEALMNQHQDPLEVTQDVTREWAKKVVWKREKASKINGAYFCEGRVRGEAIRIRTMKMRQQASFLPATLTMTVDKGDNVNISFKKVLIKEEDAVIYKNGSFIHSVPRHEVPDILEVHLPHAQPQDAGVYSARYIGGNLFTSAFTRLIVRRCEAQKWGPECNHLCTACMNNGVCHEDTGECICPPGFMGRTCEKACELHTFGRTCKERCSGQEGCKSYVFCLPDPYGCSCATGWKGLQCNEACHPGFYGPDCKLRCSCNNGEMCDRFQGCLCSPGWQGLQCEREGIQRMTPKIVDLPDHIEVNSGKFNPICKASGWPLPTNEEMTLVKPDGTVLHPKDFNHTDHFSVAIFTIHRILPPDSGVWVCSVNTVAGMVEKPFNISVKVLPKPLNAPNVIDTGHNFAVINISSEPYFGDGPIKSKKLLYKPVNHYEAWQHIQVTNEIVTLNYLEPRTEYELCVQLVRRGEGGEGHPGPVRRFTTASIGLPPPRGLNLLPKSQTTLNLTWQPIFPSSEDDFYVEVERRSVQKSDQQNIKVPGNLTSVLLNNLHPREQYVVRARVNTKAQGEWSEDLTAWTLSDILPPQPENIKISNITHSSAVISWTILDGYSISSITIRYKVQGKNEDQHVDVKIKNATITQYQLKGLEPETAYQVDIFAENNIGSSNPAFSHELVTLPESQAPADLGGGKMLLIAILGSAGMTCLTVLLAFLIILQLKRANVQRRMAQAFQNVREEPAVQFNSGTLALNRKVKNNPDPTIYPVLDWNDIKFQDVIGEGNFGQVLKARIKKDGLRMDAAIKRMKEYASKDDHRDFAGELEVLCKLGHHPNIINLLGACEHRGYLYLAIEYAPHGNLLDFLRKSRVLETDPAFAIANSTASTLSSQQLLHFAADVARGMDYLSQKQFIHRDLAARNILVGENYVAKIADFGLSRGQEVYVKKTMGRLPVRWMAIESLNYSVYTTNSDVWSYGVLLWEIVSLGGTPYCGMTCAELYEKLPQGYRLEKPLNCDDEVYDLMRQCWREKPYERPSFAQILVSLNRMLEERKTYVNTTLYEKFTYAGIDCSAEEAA
row,SMILES,inhibition
1,Cc1ccc(Nc2ccnc(Nc3cccc(C(N)=O)c3)n2)cc1O,4.56%
2,COC(=O)c1cncc(/C=C/c2c(C)cc(O)cc2C)c1,1%
3,Cc1cc(O)cc(C)c1/C=C/c1cncc(C(=O)N(C)C)c1,5.65%
4,NC(=O)c1cccc(Nc2nccc(Nc3cccc(F)c3)n2)c1,1.74%
5,COc1cc2ncnc(Nc3ccc4c(cnn4Cc4ccccc4)c3)c2cc1OC,4.78%
6,CCn1c(-c2nonc2N)nc2c(C#CC(C)(C)O)nc(OCCNC)cc21,2.67%
7,Nc1nccc(C#Cc2cncnc2Nc2ccc(OCc3cccc(F)c3)c(Cl)c2)n1,4.38%
8,COC(=O)Nc1nc2cc(Oc3ccc(NC(=O)Nc4cccc(Br)c4)cc3)ccc2[nH]1,31.3%
9,O=C1Nc2ccccc2/C1=C/Nc1ccc2[nH]c(=O)[nH]c2c1,5.76%
10,NS(=O)(=O)c1ccc(Nc2cc(-c3cccc(O)c3)n[nH]2)cc1,4.05%
11,COc1cc2ncn(-c3cc(OCc4ccccc4S(C)(=O)=O)c(C#N)s3)c2cc1OC,5.63%
12,CC(C)c1ccc(Nc2nccc(-c3cnn4ncccc34)n2)cc1,2.92%
13,NS(=O)(=O)c1ccc(N/N=C2\C(=O)Nc3ccc(Cl)cc32)cc1,0.79%
14,FC(F)(F)c1ccc(-c2nn3ncccc3c2-c2ccnc(Nc3ccc4c(c3)OCCO4)n2)cc1,9.11%
15,Nc1ccc(C#Cc2cncnc2Nc2ccc(OCc3cccc(F)c3)c(Cl)c2)cc1,1.84%
16,Cc1ccc(O)cc1Nc1ccnc2ccc(S(C)(=O)=O)cc12,27.1%
17,NS(=O)(=O)c1ccc(NC=C2C(=O)Nc3ccc4ncsc4c32)cc1,1.88%

# Molecular target: Angiopoietin-1 receptor (Homo sapiens) (UniProt Q02763)
# Details: at 1 µM
row,SMILES,inhibition
1,COc1cc2ncnc(Nc3ccc(C)c(O)c3)c2cc1OC,17.7%
2,Cc1cc(-c2ccccn2)cc(C)c1/C=C/c1cncc(-c2nn[nH]n2)c1,8.32%
3,CC(C)c1ccc2c(c1)NC(=O)/C2=N/Nc1ccc(S(N)(=O)=O)cc1,3.02%
4,CCn1c(-c2nonc2N)nc2ccc(F)cc21,1.79%
5,CN(c1ccc(NC(=O)Nc2ccc(OC(F)(F)F)cc2)cc1)c1ccnc(Nc2cccc(S(N)(=O)=O)c2)n1,79.2%
6,c1ccc(Nc2ncc(-c3ccccc3)o2)cc1,3.99%
7,CCOc1nccc2c1nc(-c1nonc1N)n2CC,8.59%
8,COc1cccc(-n2ncc3c(N/N=C/c4ccc(S(C)(=O)=O)cc4)ncnc32)c1,31.4%
9,Cc1ccc2c(-c3ccnc(Nc4cccc(C(F)(F)F)c4)n3)c(-c3ccccc3)nn2n1,8.11%
10,NS(=O)(=O)c1cccc(Nc2cc(-c3ccc(F)cc3)n[nH]2)c1,4.79%
11,CCCN1CCCC(c2ccc(Nc3nc(Nc4cc(F)ccc4C(N)=O)c4cc[nH]c4n3)c(OC)c2)C1 (configuration not stated),4.28%
12,c1ccc(Cc2nc3ccc(Nc4ncnc5ccccc45)cc3[nH]2)cc1,5.58%
13,CN1CCN(C(=O)c2ccc(NC(=O)Nc3ccc(N(C)c4ccnc(Nc5ccc(CS(C)(=O)=O)cc5)n4)cc3)cc2)CC1,67.1%
14,N#Cc1cccc(Nc2nccc(-c3cnn4ncccc34)n2)c1,18.6%
15,Nc1nccc(-c2c(-c3ccc(F)cc3)ncn2CCCN2CCOCC2)n1,8.42%
16,COc1cc(/C=N/Nc2ncnc3c2cnn3C(C)C)ccc1O,12.2%
17,O=C(Nc1ccc(Oc2ccc3[nH]c(NC(=O)c4ccco4)nc3c2)cc1)Nc1cc(C(F)(F)F)ccc1F,82.4%
18,Cc1ccc(Nc2ccnc(Nc3cccc(C(N)=O)c3)n2)cc1O,39.7%
19,COC(=O)c1cncc(/C=C/c2c(C)cc(O)cc2C)c1,1.3%
20,Cc1cc(O)cc(C)c1/C=C/c1cncc(C(=O)N(C)C)c1,10.7%
21,NC(=O)c1cccc(Nc2nccc(Nc3cccc(F)c3)n2)c1,10.1%
22,COc1cc2ncnc(Nc3ccc4c(cnn4Cc4ccccc4)c3)c2cc1OC,10.2%
23,CCn1c(-c2nonc2N)nc2c(C#CC(C)(C)O)nc(OCCNC)cc21,6.8%
24,Nc1nccc(C#Cc2cncnc2Nc2ccc(OCc3cccc(F)c3)c(Cl)c2)n1,3.5%
25,COC(=O)Nc1nc2cc(Oc3ccc(NC(=O)Nc4cccc(Br)c4)cc3)ccc2[nH]1,54%
26,O=C1Nc2ccccc2/C1=C/Nc1ccc2[nH]c(=O)[nH]c2c1,9.19%
27,NS(=O)(=O)c1ccc(Nc2cc(-c3cccc(O)c3)n[nH]2)cc1,3.13%
28,COc1cc2ncn(-c3cc(OCc4ccccc4S(C)(=O)=O)c(C#N)s3)c2cc1OC,14.6%
29,CC(C)c1ccc(Nc2nccc(-c3cnn4ncccc34)n2)cc1,4.32%
30,NS(=O)(=O)c1ccc(N/N=C2\C(=O)Nc3ccc(Cl)cc32)cc1,3.42%
